Source: PubChem BioAssay (NCI)
The panel holds about 83,000 compounds, 20% with a hit somewhere; the sample as a whole holds those more often.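 In brief: 96-well plates, 48 h treatment, single concentration, percent growth endpoint.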 Activity calls are given as the source filed them. How the source made its calls: active means growth percent below 10; inactive means the rest.

Experiments:
Test in all cases: NCI-60 one-dose screen, 48 h (100 = growth as untreated, 0 = no growth, -100 = all killed)
Conditions in all cases: 10 µM unless noted
HCT-15 colon = system: HCT-15 colon
HT29 colon = system: HT29 colon
SNB-75 CNS = system: SNB-75 CNS
SNB-19 CNS = system: SNB-19 CNS
U251 CNS = system: U251 CNS
SK-MEL-5 melanoma = system: SK-MEL-5 melanoma
UACC-62 melanoma = system: UACC-62 melanoma
LOX IMVI melanoma = system: LOX IMVI melanoma
SK-MEL-28 melanoma = system: SK-MEL-28 melanoma
SK-MEL-2 melanoma = system: SK-MEL-2 melanoma
EKVX NSCLC = system: EKVX NSCLC
SN12C renal = system: SN12C renal
UO-31 renal = system: UO-31 renal
TK-10 renal = system: TK-10 renal
ACHN renal = system: ACHN renal
CAKI-1 renal = system: CAKI-1 renal
A498 renal = system: A498 renal
CCRF-CEM leukemia = system: CCRF-CEM leukemia
MOLT-4 leukemia = system: MOLT-4 leukemia
PC-3 prostate = system: PC-3 prostate

Measured: growth

Cc1cc(=O)c2c(C)ccc(C)c2[nH]1
inactive: HCT-15 colon 101% | HT29 colon 111% | SNB-75 CNS 101% | SNB-19 CNS 99.8% | U251 CNS 100% | SK-MEL-5 melanoma 110% | UACC-62 melanoma 96.4% | LOX IMVI melanoma 97.7% | SK-MEL-28 melanoma 109% | SK-MEL-2 melanoma 104% | EKVX NSCLC 102% | SN12C renal 101% | UO-31 renal 86.8% | TK-10 renal 108% | ACHN renal 102% | CAKI-1 renal 108% | A498 renal 108% | CCRF-CEM leukemia 102% | MOLT-4 leukemia 100%

CCOC(=O)c1cc2c(n(C)c1=O)-c1cnn(-c3ccc(OC)cc3)c1CC2
inactive: HCT-15 colon 89% | HT29 colon 95.6% | SNB-75 CNS 90.5% | SNB-19 CNS 96.6% | PC-3 prostate 98.5% | SK-MEL-5 melanoma 98% | UACC-62 melanoma 91.1% | LOX IMVI melanoma 93.9% | SK-MEL-28 melanoma 96.6% | SK-MEL-2 melanoma 105% | SN12C renal 99.8% | UO-31 renal 77.5% | TK-10 renal 130% | ACHN renal 81.4% | CAKI-1 renal 89.8% | A498 renal 87% | CCRF-CEM leukemia 89.5% | MOLT-4 leukemia 94.2%

O=C(Nc1ccccc1O)c1ccc(NS(=O)(=O)c2cccc3cccnc23)cc1
inactive: HCT-15 colon 63.9% | HT29 colon 39.9% | SNB-75 CNS 48.5% | SNB-19 CNS 67.9% | U251 CNS 46.5% | PC-3 prostate 59% | UACC-62 melanoma 23.1% | SK-MEL-28 melanoma 37.6% | SK-MEL-2 melanoma 23.6% | UO-31 renal 20.8% | ACHN renal 52.1% | CAKI-1 renal 44.7% | A498 renal 45.5% | MOLT-4 leukemia 28.5%

FC(F)(F)c1cc(CNc2nc(Cl)ncc2Br)cc(C(F)(F)F)c1
inactive: HCT-15 colon 79.7% | HT29 colon 98.4% | SNB-75 CNS 66.6% | SNB-19 CNS 107% | PC-3 prostate 80.2% | SK-MEL-5 melanoma 95.4% | UACC-62 melanoma 77.2% | LOX IMVI melanoma 98.4% | SK-MEL-28 melanoma 94% | SK-MEL-2 melanoma 83.6% | SN12C renal 89.3% | UO-31 renal 67.1% | TK-10 renal 94% | ACHN renal 94.5% | CAKI-1 renal 76.5% | A498 renal 80.2% | CCRF-CEM leukemia 81.4% | MOLT-4 leukemia 82.4%

O=C(COc1cccc(/C=C2\COc3ccccc3C2=O)c1)c1ccccc1
active: CCRF-CEM leukemia -32.7% | MOLT-4 leukemia -21.9%
inactive: HCT-15 colon 33.1% | HT29 colon 41.2% | SNB-75 CNS 71% | SNB-19 CNS 100% | U251 CNS 60.9% | SK-MEL-5 melanoma 47.7% | UACC-62 melanoma 59.4% | LOX IMVI melanoma 23.7% | SK-MEL-28 melanoma 97.2% | SK-MEL-2 melanoma 70.7% | EKVX NSCLC 84% | SN12C renal 84.9% | UO-31 renal 75.1% | TK-10 renal 92.2% | ACHN renal 86.8% | CAKI-1 renal 53.2% | A498 renal 86.9%

COc1ccc(/C=C2\CN(Cc3cn(CCCNc4ccnc5cc(Cl)ccc45)nn3)C/C(=C\c3ccc(OC)cc3)C2=O)cc1
inactive: HCT-15 colon 67.6% | HT29 colon 14.6% | SNB-75 CNS 70.1% | SNB-19 CNS 72.9% | U251 CNS 41.3% | SK-MEL-5 melanoma 52.7% | LOX IMVI melanoma 35.5% | SK-MEL-28 melanoma 80.5% | SK-MEL-2 melanoma 90.4% | SN12C renal 67% | UO-31 renal 54.7% | TK-10 renal 94.9% | ACHN renal 79.6% | CAKI-1 renal 92.6% | A498 renal 52.9% | MOLT-4 leukemia 32.2%
active: CCRF-CEM leukemia 1.02%

Cc1ccc(-c2c3c(N)c4c(nc3nc3c2c(C)nn3-c2ccccc2)CCCC4)cc1
inactive: HCT-15 colon 99.3% | HT29 colon 95.4% | SNB-75 CNS 97.2% | SNB-19 CNS 108% | PC-3 prostate 90.9% | SK-MEL-5 melanoma 104% | UACC-62 melanoma 106% | LOX IMVI melanoma 93.9% | SK-MEL-28 melanoma 99.8% | SK-MEL-2 melanoma 96% | SN12C renal 99.8% | UO-31 renal 88% | TK-10 renal 102% | ACHN renal 97.7% | CAKI-1 renal 93.2% | A498 renal 92.2% | CCRF-CEM leukemia 82.7% | MOLT-4 leukemia 92.6%

NC(=O)c1cc(Cl)ccc1NC(=O)COc1ccccc1
inactive: HCT-15 colon 33.3% | HT29 colon 17.6% | SNB-75 CNS 36.5% | SNB-19 CNS 64.7% | U251 CNS 39.7% | PC-3 prostate 47.3% | UACC-62 melanoma 56.7% | SK-MEL-28 melanoma 69.3% | SK-MEL-2 melanoma 49.7% | SN12C renal 64.3% | UO-31 renal 58.3% | ACHN renal 58.4% | A498 renal 83.5% | CCRF-CEM leukemia 23.2% | MOLT-4 leukemia 34.7%

CCCCCCCCCCCCSC1=CC(=O)C=CC1=O
inactive: HCT-15 colon 74.6% | HT29 colon 94.7% | SNB-75 CNS 44.9% | SNB-19 CNS 40.4% | PC-3 prostate 16.8% | SK-MEL-5 melanoma 97.5% | UACC-62 melanoma 96.4% | LOX IMVI melanoma 28.1% | SK-MEL-28 melanoma 110% | SK-MEL-2 melanoma 90.1% | SN12C renal 55.1% | UO-31 renal 52.8% | TK-10 renal 118% | ACHN renal 81% | CAKI-1 renal 52.6% | A498 renal 107%
active: CCRF-CEM leukemia -10% | MOLT-4 leukemia -0.985%

CCCN(CCC)c1ccc(/C=C/c2ccc3cc(OCC)ccc3n2)cc1
inactive: HCT-15 colon 78.6% | HT29 colon 66.7% | SNB-75 CNS 98.6% | SNB-19 CNS 90% | U251 CNS 74.9% | SK-MEL-5 melanoma 78.3% | UACC-62 melanoma 86.6% | LOX IMVI melanoma 97.6% | SK-MEL-28 melanoma 64.8% | SK-MEL-2 melanoma 88.2% | EKVX NSCLC 86.3% | SN12C renal 90.7% | UO-31 renal 71.8% | TK-10 renal 116% | ACHN renal 92.4% | CAKI-1 renal 85.1% | A498 renal 64.6% | MOLT-4 leukemia 53%

FC(F)(F)c1ccc2c(c1)n1cnnc1c1nncn21
inactive: HCT-15 colon 111% | HT29 colon 107% | SNB-75 CNS 103% | SNB-19 CNS 107% | PC-3 prostate 98.3% | SK-MEL-5 melanoma 98.7% | UACC-62 melanoma 110% | LOX IMVI melanoma 108% | SK-MEL-28 melanoma 115% | SK-MEL-2 melanoma 112% | EKVX NSCLC 94.4% | SN12C renal 106% | UO-31 renal 87.6% | TK-10 renal 100% | ACHN renal 112% | CAKI-1 renal 97% | A498 renal 94.7% | MOLT-4 leukemia 96.4%

O=C1C2CC3C(CC2C(=O)[N]1[Sn]([c]1ccccc1)([c]1ccccc1)[c]1ccccc1)C1(Cl)C(Cl)=C(Cl)C3(Cl)C1(Cl)Cl (stereo unspecified)
active: HCT-15 colon -88% | HT29 colon -87.3% | SNB-75 CNS -84.8% | SNB-19 CNS -97.4% | PC-3 prostate -92.9% | SK-MEL-5 melanoma -93.1% | UACC-62 melanoma -95.7% | LOX IMVI melanoma -66.7% | SK-MEL-28 melanoma -94.2% | SK-MEL-2 melanoma -93.5% | SN12C renal -87.3% | UO-31 renal -98.3% | TK-10 renal -100% | ACHN renal -99.8% | CAKI-1 renal -92.8% | A498 renal -95.5% | CCRF-CEM leukemia -43.3% | MOLT-4 leukemia -46.1%

Cc1nn(-c2ccccc2)c2nc3nc4c(c(N)c3c(-c3ccc(Cl)cc3)c12)CCCC4
inactive: HCT-15 colon 93.3% | HT29 colon 91.5% | SNB-75 CNS 101% | SNB-19 CNS 108% | PC-3 prostate 94.7% | SK-MEL-5 melanoma 101% | UACC-62 melanoma 108% | LOX IMVI melanoma 94.4% | SK-MEL-28 melanoma 97.2% | SK-MEL-2 melanoma 98.3% | SN12C renal 96.3% | UO-31 renal 84.4% | TK-10 renal 112% | ACHN renal 81.8% | CAKI-1 renal 90.5% | A498 renal 97.2% | CCRF-CEM leukemia 92.5% | MOLT-4 leukemia 97%

COc1ccc(C2CC(c3cc(OC)c(OC)c(OC)c3)=NN2c2ccc(S(N)(=O)=O)cc2)cc1 (stereo unspecified)
inactive: HCT-15 colon 66.8% | HT29 colon 59.3% | SNB-75 CNS 33.1% | SNB-19 CNS 74% | U251 CNS 53.2% | SK-MEL-5 melanoma 58.2% | LOX IMVI melanoma 52.9% | SK-MEL-28 melanoma 76.9% | SK-MEL-2 melanoma 83.2% | SN12C renal 73.7% | UO-31 renal 29.8% | TK-10 renal 66.4% | ACHN renal 76.5% | CAKI-1 renal 67.3% | A498 renal 44.5% | CCRF-CEM leukemia 41.3%

COc1c(O)c2c3c(c1OC)-c1ccccc1CC3N(S(=O)(=O)c1ccc(C)cc1)CC2 (stereo unspecified)
active: CCRF-CEM leukemia 1.29%
inactive: HCT-15 colon 37.3% | HT29 colon 121% | SNB-75 CNS 22.8% | U251 CNS 22.5% | PC-3 prostate 48.5% | SK-MEL-5 melanoma 21.8% | UACC-62 melanoma 58% | LOX IMVI melanoma 51.7% | SK-MEL-28 melanoma 53.2% | EKVX NSCLC 106% | SN12C renal 50% | TK-10 renal 83.4% | ACHN renal 50% | CAKI-1 renal 51.1% | A498 renal 88.3% | MOLT-4 leukemia 30.7%

CC(C)(C)CC(C)(C)N(CSc1ccc(Cl)cc1)CSc1ccc(Cl)cc1
active: PC-3 prostate 2.25% | CCRF-CEM leukemia -19.8% | MOLT-4 leukemia -34.5%
inactive: HCT-15 colon 53.3% | HT29 colon 57.7% | SNB-75 CNS 49.6% | SNB-19 CNS 67.5% | SK-MEL-5 melanoma 54.2% | UACC-62 melanoma 57.9% | SK-MEL-28 melanoma 76.7% | SK-MEL-2 melanoma 74.4% | SN12C renal 16.6% | UO-31 renal 25.5% | TK-10 renal 76.5% | ACHN renal 63.8% | CAKI-1 renal 24.9%

CCCOC(=O)c1ccc2c(c1)[N+](=O)C(C(=O)c1ccccc1)=C(C(F)(F)F)[N+]2=O
active: HCT-15 colon -65.7% | HT29 colon -92.1% | SNB-75 CNS -98.5% | SNB-19 CNS -88.9% | PC-3 prostate -91.5% | UACC-62 melanoma -92.4% | LOX IMVI melanoma -74.7% | SK-MEL-28 melanoma -96.8% | SK-MEL-2 melanoma -87.6% | SN12C renal -92.3% | UO-31 renal -89% | TK-10 renal -99.1% | ACHN renal -91.8% | CAKI-1 renal -92.5% | A498 renal -90.9% | MOLT-4 leukemia -63.3%

CC1CCCCN1S(=O)(=O)c1ccc(CN=C=S)cc1 (stereo unspecified)
inactive: HCT-15 colon 19.2% | HT29 colon 50.5% | SNB-75 CNS 69.3% | U251 CNS 68.8% | PC-3 prostate 74.4% | SK-MEL-5 melanoma 91.5% | UACC-62 melanoma 84.5% | SK-MEL-28 melanoma 88.5% | SK-MEL-2 melanoma 94.5% | EKVX NSCLC 99.2% | SN12C renal 66.1% | TK-10 renal 64.4% | CAKI-1 renal 51.2% | A498 renal 79% | CCRF-CEM leukemia 39.2% | MOLT-4 leukemia 31.1%
active: LOX IMVI melanoma 3.54% | ACHN renal 4.78%
